40 compounds from the supplement of paper PMC8699584 can be followed below.

Structures are written as SMILES. Values joined by “and” are separate entries in the source; they are usually repeats but may differ in a detail not shown here. Identical values can stand only once. Counter-ions that a name gives are not always drawn. ± gives the standard deviation of the averaged measurements.

For this test, the system named is Molm13. In words: cell viability relative to DMSO control (bortezomib = 0%); higher = less growth inhibition. As to conditions: 10 nM; 72 h. In short, it runs like this:
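Viability was determined with CellTiter-Glo luminescence. Acute myeloid leukemia cells (1000 per well, 50 µL) were exposed for 72 h to 679 approved and investigational compounds at a single 10 nM dose in 384-well plates. Percentages came from per-plate linear regression, setting DMSO-treated wells to 100% and positive-control-treated wells to 0%.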
In the case of `CC(C)(C)c1nc(-c2cccc(NS(=O)(=O)c3c(F)cccc3F)c2F)c(-c2ccnc(N)n2)s1`, the cell viability came out at 98.4 ± 6.6%.
The figure for `CN(C)C/C=C/C(=O)Nc1cc2c(Nc3ccc(F)c(Cl)c3)ncnc2cc1O[C@H]1CCOC1` [Afatinib (BIBW2992)] is 87.5 ± 7.3%.
Regarding `N#CC(c1ccnc(OCc2ccc(CN3CCOCC3)cc2)n1)c1nc2ccccc2s1` (stereo not given), the cell viability was 107 ± 20%.
Consider `Cc1ccc([N+](=O)[O-])cc1S(=O)(=O)N(C)/N=C/c1cnc2ccc(Br)cn12` [PIK-75 (hydrochloride)], for which the cell viability came to 94.7 ± 11%.
The figure for `O=C(Nc1cccnc1)c1cc(-c2ccnc(F)c2)ccc1OCc1ccccc1` is 101 ± 20%; for `N#CC(C#N)=C(N)/C(C#N)=C/c1cc(O)c(O)c(O)c1` it is 98.1 ± 28%.
Turning to `Cn1cc(-c2ccc3nnc(Sc4ccc5ncccc5c4)n3n2)cn1`, the cell viability is 127 ± 6.4%.
With `CC(=O)c1cnc2ccc(-c3cc(Cl)c(O)c(Cl)c3)nc2c1N[C@H]1CC[C@H](CN(C)C)CC1`, the cell viability came out at 95.1 ± 17%.
The figure for `N[C@@H]1CCCN(c2c(/C=C3\SC(=O)NC3=O)cccc2-c2ccccc2)C1` is 103 ± 1.3%.
For `O=C(NCc1ccccc1)c1csc(Nc2ccncn2)n1` [Thiazovivin] the value was 115 ± 7.6%; for `O=C1Cc2c([nH]c3ccc(Br)cc23)-c2ccccc2N1` [KenPaullone], 91.6 ± 2.8%.
Consider `FC(F)(F)c1ccc(CNc2ccc(Cc3c[nH]c4ncc(Cl)cc34)cn2)cn1`, for which the cell viability came to 89.207 ± 0.064%.
For `COc1cc(OC)c(/C=C/S(=O)(=O)Cc2ccc(OC)c(OP(=O)(O)O)c2)c(OC)c1` [Briciclib] the value was 114 ± 25%; for `COc1ccc(S(=O)(=O)N(C(C)=O)c2ccccc2/C=C/c2cc[n+]([O-])cc2)cc1`, 98.3 ± 18%; for `CCCCOc1c(C(=O)c2c(F)cc(C)cc2F)c[nH]c2nncc1-2`, 112 ± 1.9%.
Take `O=C1NC(=O)C(c2cnc3ccccn23)=C1c1cn2c3c(cc(F)cc13)CN(C(=O)N1CCCCC1)CC2`: the cell viability was 125 ± 6.1%.
The figure for `CC(C)=CCc1cc2c(cc1O)oc(=O)c1c3ccc(O)cc3oc21` [Psoralidin] is 111 ± 27%; for `Cn1cnc(N)c2ncnc1-2` [3-Methyladenine] it is 119 ± 7.3%.
The figure for `O=C(c1ccc(/C=C/c2n[nH]c3ccccc23)cc1)N1CCNCC1` is 104 ± 4.2%.
In the case of `COc1ccc(CNc2nc(N(CCO)CCO)nc3c2ncn3C(C)C)cc1`, the cell viability was found to be 102 ± 7%.
As to `COc1cc(N2CCOCC2)ccc1Nc1ncc(F)c(Nc2ccccc2NS(C)(=O)=O)n1`, the cell viability turned out to be 98.1 ± 5.6%.
With `CCOc1ccn(-c2ccc(F)cc2)c(=O)c1C(=O)Nc1ccc(Oc2ccnc(N)c2Cl)c(F)c1`, the cell viability was found to be 102.7 ± 0.96%.
The figure for `CNC(=O)CN1CCC(Oc2cc3c(Nc4cccc(Cl)c4F)ncnc3cc2OC)CC1` [AZD8931 (Sapitinib)] is 104 ± 6.3%.
For `CC(C)c1ccc2oc3nc(N)c(C(=O)O)cc3c(=O)c2c1` [Amlexanox] the value was 96.8 ± 11%.
For `CCN1CCN(Cc2ccc(C(=O)Nc3ccc(C)c(Oc4ccc5c(c4)CC(=O)N5)c3)cc2C(F)(F)F)CC1`, the cell viability worked out at 110 ± 13%.
With `O=C(NCCO)c1cccc(-c2cc(Nc3ccc(OC(F)(F)F)cc3)ncn2)c1`, the cell viability turned out to be 98.72 ± 0.31%.
For `CCN(CC)CCCCNc1ncc2cc(-c3cc(OC)cc(OC)c3)c(NC(=O)NC(C)(C)C)nc2n1` the value was 114% and 117%; for `CC1(C)C=Cc2c(ccc3c2OC[C@@H](c2ccc(O)cc2O)C3)O1` [Glabridin], 100 ± 12%.
For `CS(=O)(=O)c1cccc(CNc2nc(Nc3ccc4c(c3)CCC(=O)N4)ncc2C(F)(F)F)c1` the value was 98.44 ± 0.67%.
For `Oc1cc(-c2nc(-c3ccccc3)[nH]c2-c2ccncc2)ccc1Cl` the value was 105 ± 34%.
For `CC(=O)CC(c1ccccc1)c1c(O)c2ccccc2oc1=O` (stereo not given) [Warfarin], the cell viability came out at 109 ± 8.2%.
For the compound `CC(C)Oc1ccc(C(=O)N[C@H](CNC(=O)CN(C)C)Cc2ccc(-c3cn4cccc([C@H](C)O)c4n3)cc2)cc1Cl`, the cell viability was found to be 110 ± 19%.
The figure for `Cc1ccc2c(Nc3ccc(Cl)cc3)nccc2c1Nc1ncccc1-c1ncnc2nc[nH]c12` [B-Raf inhibitor 1] is 98.9 ± 11%; for `CN1CCN(CCOc2cc(OC3CCOCC3)c3c(Nc4c(Cl)ccc5c4OCO5)ncnc3c2)CC1` [Saracatinib (AZD0530)] it is 98.2 ± 3.5%; for `CN1CCN(S(=O)(=O)c2ccc(-c3cnc(N)c(C(=O)Nc4cccnc4)n3)cc2)CC1` it is 95.5 ± 17%.
Turning to `Nc1ncnc2c1ncn2[C@@H]1O[C@H](COP(=O)(O)O)[C@@H](O)[C@H]1O` [Adenosine 5'-monophosphate], the cell viability came to 96 ± 7.5%.
On to `Cc1nc2ccc(-n3ncc(C(=O)c4cc5ccccc5[nH]4)c3N)cc2[nH]1`, for which the cell viability came out at 114 ± 3.2%.
The figure for `Nc1ncnc2c1c(-c1cnc3[nH]ccc3c1)nn2C1CCCC1` is 118 ± 2.6%.
For `COc1ccc(-c2cnc3c(-c4cccc5ncccc45)cnn3c2)cc1` the value was 103 ± 12%; for `O=C(Nc1nc2cccc(-c3ccc(CN4CCS(=O)(=O)CC4)cc3)n2n1)C1CC1` [Filgotinib (GLPG0634)], 86.4 ± 6%.

What is called cell viability is a read-out of living cells in per cent, often relative to untreated cells.
